Assay results as given in PubChem BioAssay (Tox21).
Results filed as inconclusive are left out. Where a call stands in place of a potency, no number is given. Activity calls are given as the source filed them. Calls follow the shape of the full dose curve.

Test: qHTS assay to identify small molecule agonists of the hypoxia (HIF-1) signaling pathway - cell viability counter screen (AID 1224844); also: nearly all actives have a fitted effect of over 50% in size
Conditions: HRE-bla ME-180 viability, CellTiter-Glo luminescence, 17 h; series mostly up to 76.8 µM
Description: National Center for Advancing Translational Sciences [NCATS]
NIH Chemical Genomics Center [NCGC]
U.S. Environmental Protection Agency [EPA]
National Institutes of Environmental Health Sciences [NIEHS]
National Toxicology Program [NTP]
U.S. Food and Drug Administration [FDA]
Hypoxia-inducible factor-1 (HIF-1) is the major hypoxia-regulated transcription factor that controls cellular responses to low oxygen concentration. HIF-1 is composed of two subunits: hypoxia responsive HIF-1-alpha and constitutively expressed HIF-1-beta, which is also known as aryl hydrocarbon receptor nuclear translocator. During hypoxic conditions, HIF-1-alpha heterodimerizes with HIF-1-beta and translocates into the nucleus where the HIF-1 complex binds to the hypoxia-response element (HRE) and activates expression of target genes such as VEGF (vascular endothelial growth factor). The HIF-1 pathway is essential to normal growth and development, and is involved in the pathophysiology of cancer, inflammation, and ischemia.
Using a beta-lactamase reporter-gene under control of the hypoxia response element, a cell-based assay [CellSensor(TM) HRE-bla ME-180 from Life Technologies, Carlsbad, CA] was used to measure hypoxia-induced signaling. Tox21 10K library compounds were measured for their ability to induce the reporter gene activity. The cytotoxicity of the Tox21 compound library against HRE-bla ME-180 cell line was tested in parallel by measuring cell viability using CellTiter-Glo assay (Promega, Madison, WI) in the same assay wells.
Tox21 Assay Protocol Summary:
HRE-bla ME-180 cells were dispensed at 2,000 cells per well in 6 uL of assay medium containing 0.5% dialyzed FBS into black wall/clear-bottom 1536-well plates using a Multidrop Combi (Thermo Scientific, Waltham, MA) dispenser. After the assay plates were incubated at 37C and 5% CO2 for 5 hrs, 23 nL of compounds dissolved in DMSO, positive controls or DMSO only was transferred to each well of the assay plate using a Pintool station (Kalypsys, San Diego, CA). The assay plates were incubated at 37C and 5% CO2 for 17 hrs. One uL of LiveBLAzerTM B/G FRET substrate (CCF4-AM) (Life Technologies) was added to each well using a Flying Reagent Dispenser (FRD, Aurora Discovery, San Diego, CA). After 2 hr incubation at room temperature, fluorescence intensity (405 nm excitation, 460 nm and 530 nm emissions) was measured using an Envision plate reader (PerkinElmer, Shelton, CT). For cytotoxicity, 4 ul/well of CellTiter-Glo reagent was added into the assay plates using an FRD. After 30 min incubation at room temperature, the luminescence intensity was measured using a ViewLux plate reader (PerkinElmer).
Potency is read from the fitted curve at half-maximal effect.

Compound	Potency
CCN(CC)C(=O)N1CCN(C)CC1	inactive
O=C(O)CCC(=O)OC[C@@H](NC(=O)C(Cl)Cl)[C@H](O)c1ccc([N+](=O)[O-])cc1	inactive
O=[N+]([O-])C1(Br)COCOC1	38.9 µM (active)
O=C(Oc1ccccc1)c1ccc2ccccc2c1O	inactive
FC(F)(F)C(F)(F)C(F)(F)C(F)(F)CCI	inactive
C=CC(=O)NC(C)C	inactive
CC(C)(C(=O)c1cccnc1)c1cccnc1	inactive
COC(OC)OC	inactive
ClC1=C(Cl)C1(Cl)Cl	inactive
Nc1c(Cl)cc(Cl)cc1[N+](=O)[O-]	inactive
c1ccc(CNc2ncnc3c2ncn3C2CCCCO2)cc1 (stereo not given)	inactive
CCO[Si](C)(CCCOCC1CO1)OCC (stereo not given)	inactive
CCN(CC)c1ccc(C(=C2C=CC(=[N+](CC)CC)C=C2)c2ccc(S(=O)(=O)O)cc2S(=O)(=O)[O-])cc1	8.71 µM (active)
CCOC(=O)N1CCC(Nc2ccc(Cl)cc2N)CC1	inactive
CC(C)c1ccc(C(=O)N=C(N)N)cc1S(C)(=O)=O	inactive
O=C(O)CN1C(=O)c2cccc3cccc(c23)C1=O	inactive
Cc1ccc(Nc2c(F)cccc2Cl)c(CC(=O)O)c1	inactive
Oc1ccc2c(c1)Cc1ccccc1-2	inactive
CCCCC[C@H](O)/C=C/[C@H]1[C@H](O)CC(=O)[C@@H]1C/C=C\CCCC(=O)O	inactive
CCCCCCCC/C=C/C(=O)O	inactive

Compound	Potency
Cc1ccc(S(=O)(=O)NC(=O)NC2CCCCC2)cc1	inactive
O[C@@H](CNC[C@H](O)[C@H]1CCc2cc(F)ccc2O1)[C@@H]1CCc2cc(F)ccc2O1	23.9 µM (active)
CCCCCCCC/C=C\CCCCCCCC(=O)OCCO	inactive
Cc1cccc(C)c1NC(=O)c1cc(S(N)(=O)=O)c(Cl)cc1O	inactive
CCNc1nc(N)nc(Cl)n1	inactive
CCCCOCCOC(=O)c1cccnc1	inactive
O=C(O)c1cccc(Oc2ccccc2)c1	inactive
NC(=O)c1ccccc1[N+](=O)[O-]	inactive
CN1C(CSCC(F)(F)F)Nc2cc(Cl)c(S(N)(=O)=O)cc2S1(=O)=O (stereo not given)	inactive
COc1ccc(CCN(C)CCCN2CCc3cc(OC)c(OC)cc3CC2=O)cc1OC	inactive
Cc1oc(=O)oc1COC(=O)[C@@H]1N2C(=O)[C@@H](NC(=O)[C@H](N)c3ccccc3)[C@H]2SC1(C)C	inactive
CSSc1ccoc1C	inactive
Cc1ccc(NC(=O)N(C)C)cc1NC(=O)N(C)C	inactive
O=C1OC(=O)c2c(Br)c(Br)c(Br)c(Br)c21	inactive
CC1C(C)(C)C2=C(C(=O)CCC2)C1(C)C (stereo not given)	inactive
CC(=O)C(=O)CC(C)C	inactive
Cc1cccc2sc(N)nc12	inactive
COc1ccc(-n2nc(C(F)F)cc2-c2ccc(S(C)=O)cc2)cc1 (stereo not given)	inactive
CCCCCCCCCCCCCC(=O)OCC(O)CO (stereo not given)	inactive
CCCCCCC(CO)CCCC (stereo not given)	inactive
